# Experimental data from PubChem BioAssay (NCATS).
# Results filed as inconclusive are left out. A call without a number means that no potency is given here. Calls of active or inactive are those of the source. The call rests on the fitted dose curve; in most records, active means well fitted inhibition curve with a large enough effect; inconclusive means small, poorly fitted or top-dose-only effect; inactive means flat fitted curve, though single readings scatter.
# Test: High Content Imaging Cell-Based qHTS for Inhibitors of the mTORC1 Signaling Pathway in MEF (Tsc2-/-, p53-/-) Cells (AID 2666);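 further: percent of cells scored positive for phospho-rpS6 Ser235/236 immunostaining by imaging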
# Conditions: series mostly up to 38.3 µM
# Text: NIH Molecular Libraries Probe Production Centers Network [MLPCN]
# NIH Chemical Genomics Center [NCGC]
# Assay Submitter (PI): Blenis, John; Hoffman, Greg; Harvard University
# NCGC Assay Overview: Thee mammalian target of rapamycin (mTOR) is an intracellular serine/threonine kinase Aberrant regulation of mTOR signaling plays a causative role in a number of human diseases, including cancer, benign tumors such as lymphangioleiomyomatosis (LAM) and Tuberous Sclerosis Complex (TSC), and metabolic diseases such as diabetes and obesity. This project aims to identify inhibitors of ribosomal protein S6 (rpS6) phosphorylation. The phosphorylation of rpS6 is a key event downstream of mTOR activation. The assay uses a phospho-specific antibody of phospho-rpS6 to detect inhibitors of mTOR activation. Mutations in the Tsc1 and Tsc2 genes are the underlying genetic lesions responsible for TSC, causing constitutive activation of the mTORC1 pathway and leading to profound effects on cell metabolism. Aberrant metabolism in cancer has recently received significant attention as a target to develop therapeutic agents in the treatment of cancer1. As Tsc2-/- cells have lost the ability to respond to energy and growth factor deprivation, these cells are unable to properly down regulate cellular biosynthetic processes in response to metabolic stress, and are thus extremely sensitive to glucose deprivation-induced death.2 A central goal of this project is to explore the unique cell survival and metabolic properties of cells with Tsc1 or Tsc2 by screening for compounds that selectively target the Tsc2-/- MEFs by screening both Tsc2-/- and WT MEF cell lines. We hope to better understand these aspects of TSC physiology in order to exploit them for therapeutic benefit.
# NCGC IN Cell Assay Protocol:
# For quantitative high throughput analysis of mTORC1 signaling, we developed a cell-based assay for immuno-fluorescence based detection of rpS6 phosphorylation on the Acumen Explorer that will be used a platform for the primary small molecule screen. Mouse embryonic fibroblasts (MEFs) are cultured in 1536-well plates using DMEM + 10% FBS. Twenty-four hrs after plating, test compounds (solubilized in DMSO) are delivered and incubated with the cells for 24 hrs at 37 degree Celsius. Following the incubation, media with compound is aspirated and the cells are fixed in 4% paraformaldehyde (PFA) containing PBS + 0.2% TX-100. Next, PFA is aspirated, cells are washed two times with PBS plus 0.2% TX-100 and the cells are blocked for 1 hr at room temperature (blocking buffer: LiCOR Blocking Buffer plus 0.2% TX-100). This is followed by aspiration and staining with Alexa-488 conjugated-phospho-rpS6 Ser235/236 antibody for 2 hours at room temperature (Cell Signaling Technology # 4803, 1:50 dilution in blocking buffer). Cells are washed two times with PBS plus 0.2% TX-100, and stained with 10 uM propidium iodide (PI) for 20-25 minutes for cell number measurement (1:500 dilution of Hoescht staining is also added for IN Cell imaging). Active wells which are selected (based on Acumen results) are imaged on the IN Cell 1000 (GE Healthcare) using the D360/40X and HQ480/40X excitation filters for the Hoechst and Alexa-488 cytoplasmic stains, respectively. The fluorescence emission filters used were HQ460/40M and HQ535/50M for the Hoechst and Alexa-488 cytoplasmic stains, respectively. The normalized phospho-S6 staining is calculated as the ratio of […] for the single concentration rapamycin control ([…] nM) and DMSO columns. […] Inhibition of the pathway is defined based on the normalized phospho-S6 intensity in rapamycin treated cells. Each treatment is reported as the % positive cells in the well, where thresholds are defined by selecting wells with the highest and lowest signal and differentiating between the % non-active and % active populations. […]
row,SMILES,Potency
1,Cn1c(=O)c2[nH]c(-c3ccc(S(=O)(=O)O)cc3)nc2n(C)c1=O,inactive
2,CCCCCCCCCC(=O)NC(CN1CCOCC1)[C@H](O)c1ccccc1 (stereo not given in full),inactive
3,CCC1(O)CC2CN(CCc3c([nH]c4ccccc34)[C@@](C(=O)OC)(c3cc4c(cc3OC)N(C)C3[C@]45CCN4CC=C[C@@](CC)([C@@H](OC(C)=O)[C@]3(O)C(=O)OC)[C@H]45)C2)C1 (stereo not given in full),inactive
4,CCCn1c(=O)c2c(ncn2C)n(CCC)c1=O,inactive
5,COc1cccc(OC)c1OCCNCC1CSc2ccccc2O1 (stereo not given),inactive
6,N[C@H]1CONC1=O,inactive
7,c1ccc2c(c1)CC(N1CCN(c3cccc4c3OCCO4)CC1)C2,inactive
8,O=c1[nH]c2cc(Cl)ccc2c(O)c1-c1ccc(Oc2ccccc2)cc1,inactive
9,CC(=O)O[C@H]1CC2(C)[C@@H](C[C@@H](O)[C@H]3[C@@]4(C)CC[C@@H](O)[C@@H](C)[C@@H]4CC[C@@]32C)C1=C(CCC=C(C)C)C(=O)O (stereo not given in full),inactive
10,O=c1[nH]ccc2c(O)cccc12,inactive
11,NCCCNCCCCNCCCN,inactive
12,CCOC(=O)C12CC1/C(=N/O)c1ccccc1O2 (stereo not given),inactive
13,O=c1cc(O)cc(/C=C/c2ccc(O)c(O)c2)o1,inactive
14,Nc1ncnc2c1ncn2C1CCCC1,inactive
15,CNCCNS(=O)(=O)c1cccc2cnccc12,inactive
16,O=C(O)Cc1c[nH]c2ccc(O)cc12,inactive
17,CC(C)NC[C@H](O)COc1ccc(CC(N)=O)cc1,inactive
18,NC(Cc1cccc(-c2ccccc2CP(=O)(O)O)c1)C(=O)O (stereo not given),inactive
19,COc1cc([C@@H]2c3cc4c(cc3[C@H](O)C3COC(=O)[C@@H]32)OCO4)cc(OC)c1OC (stereo not given in full),inactive
20,COc1cc(/C=C(\C#N)C(=O)c2ccc(O)c(O)c2)cc(I)c1O,inactive

row,SMILES,Potency
1,CC(=O)C(C)=O,inactive
2,CC1C(=O)N(C)C(=O)c2nc[nH]c21 (stereo not given),inactive
3,Cc1ccc([N+](=O)[O-])cc1S(=O)(=O)N(C)C,inactive
4,N[C@@H](CCC(=O)N[C@H](CSN=O)C(=O)NCC(=O)O)C(=O)O,inactive
5,COC(=O)[C@H](NC(=O)c1cc(-c2ccccc2)nc2ccccc12)c1ccccc1,inactive
6,Oc1ccc(Cn2cc[nH]c2=S)cc1,inactive
7,Cc1nc(N=Nc2ccc(S(=O)(=O)O)cc2S(=O)(=O)O)c(COP(=O)(O)O)c(C=O)c1O,inactive
8,NC(=Nc1ccccc1)NC(=O)c1nc(Cl)c(N)nc1N,inactive
9,COc1ccc2c(c1)c(CC(=O)O)c(C)n2C(=O)c1ccccc1,inactive
10,COc1ccc2c(c1)CCC1C2CC[C@@]2(C)C1CC[C@@H]2NCCCCCCN1C(=O)C=CC1=O (stereo not given in full),inactive
11,NOCC(=O)O,inactive
12,CC(=O)[C@H]1CCC2C3CC=C4C[C@@H](OS(=O)(=O)O)CC[C@]4(C)C3CC[C@@]21C (stereo not given in full),inactive
13,CN1CC(O)C(O)C(O)C1CO (stereo not given),inactive
14,Nc1ccc(N2C(=O)c3ccccc3C2=O)c(Cl)c1,inactive
15,O=C(OCCN1CCOCC1)C1(c2ccccc2)CCCCC1,inactive
16,CC(N)(Cc1ccc(O)c(O)c1)C(=O)O (stereo not given),inactive
17,CCCOC(=O)c1c(-c2ccccc2)nc(CC)c(C(=O)SCC)c1CCC,inactive
18,C=C1C[C@@]23CC[C@H]4[C@@](C)(CCC[C@@]4(C)C(=O)OC4OC(CO)C(O)C(O)C4O)[C@@H]2CC[C@]1(OC1OC(CO)C(O)C(O)C1OC1OC(CO)C(O)C(O)C1O)C3 (stereo not given in full),inactive
19,Cn1c(=O)[nH]c2ncn(C)c2c1=O,inactive
20,C=CCNc1ncnc2ccc(Br)cc12,inactive
